Laboratory results taken from PubChem BioAssay.
Calls of active or inactive are those of the source.

How the values were obtained:
[1] = system: Human papillomavirus type 1a protein E7 (residues 44-93); test: HPV1a E7 fragment binders on microarrays, primary screen, biochemical, small-molecule microarray, residues 44-93, 635 nm fluorescence (AID 1108); conditions: small-molecule microarray binding, fluorescence 635 nm; higher = more signal;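 also: E7 fragment applied at 1 µg/mL in TBST for 1 h at 4 C; score combines spot fluorescence with its signal to noise ratio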
[2] = modulators of HCV replicon luciferase signal, primary screen, HCV replication inhibitor project, Huh7 cells, luciferase reporter (AID 1109); conditions: 48 h, higher = more signal;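 also: huh7 hepatoma cells harbouring a luciferase neomycin HCV replicon reporter; luciferase luminescence as measure of HCV replicon replication; test concentration not given here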
[3] = biological target: Left-right determination factor 2 (Homo sapiens) (UniProt O00292); test: LEFTY2 binders on small-molecule microarrays, primary screen, biochemical, small-molecule microarray, 635 nm fluorescence scan (AID 1110); conditions: LEFTY2 binding, higher = more signal
Sequence of Left-right determination factor 2 (Homo sapiens) (O00292 whole entry, looked up): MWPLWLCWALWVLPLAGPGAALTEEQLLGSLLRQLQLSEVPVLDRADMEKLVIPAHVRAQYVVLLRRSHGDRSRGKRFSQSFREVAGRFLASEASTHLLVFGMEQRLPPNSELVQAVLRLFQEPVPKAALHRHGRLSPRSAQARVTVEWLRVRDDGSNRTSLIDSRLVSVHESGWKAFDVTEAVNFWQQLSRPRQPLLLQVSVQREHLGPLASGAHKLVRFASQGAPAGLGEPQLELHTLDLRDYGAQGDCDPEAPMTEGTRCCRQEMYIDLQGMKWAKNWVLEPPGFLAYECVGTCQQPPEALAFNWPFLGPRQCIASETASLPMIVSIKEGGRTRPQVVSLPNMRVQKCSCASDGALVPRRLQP

[4] = biological target: Calmodulin-1 (Homo sapiens) (UniProt P0DP23); test: CALM1 binders on microarrays, EGTA buffer, profiling panel, biochemical, small-molecule microarray, Cy5-labelled CALM1 (AID 1111); conditions: Cy5-CALM1 binding fluorescence, higher = more signal;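 also: labelled calmodulin applied in Tris saline Tween buffer holding calcium plus EGTA and DTT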
[5] = biological target: Calmodulin-1 (Homo sapiens) (UniProt P0DP23); test: calcium-bound CALM1 binders on microarrays, profiling panel, artefact control for SMM control-protein annotation, biochemical, small-molecule microarray, Cy5-labelled CALM1, plus calcium (AID 1112); conditions: Cy5-CALM1 binding fluorescence, higher = more signal;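 also: score merges spot fluorescence with signal to noise from triplicate slides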
[6] = small-molecule microarray binders of probe aWnt5a, primary screen, biochemical, biotinylated probe, 635/667 nm fluorescence (AID 1113); conditions: higher = more signal;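 also: score merges 667 nm fluorescence intensity with signal-to-noise per printed feature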
[7] = small-molecule microarray binders of probe aShh, primary screen, biochemical, biotinylated probe, 635/667 nm fluorescence (AID 1114); conditions: higher = more signal;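 also: probe is biotin-labelled aShh protein from a stem cell growth factor screen; measures binding of labelled protein to compounds printed on the slide; score merges feature fluorescence at 667 nm with signal-to-noise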
[8] = small-molecule microarray binders of probe aNog, primary screen, biochemical, biotinylated probe, 635/667 nm fluorescence (AID 1115); conditions: higher = more signal;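 also: probe is biotinylated aNog protein used at 0.15 µg/mL for 1 h at 4 C; z-score combines 667 nm fluorescence of each spot with its signal to noise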
[9] = biological target: Torsin-1A-interacting protein 1 (Homo sapiens) (UniProt Q5JTV8); test: LAP1 binders from COS7 cell lysate, primary screen, small-molecule microarray, 635/667 nm fluorescence (AID 1116); conditions: COS7-hLAP1 lysate binding, 635 nm fluorescence, higher = more signal
Sequence of Torsin-1A-interacting protein 1 (Homo sapiens) (Q5JTV8 whole entry, looked up): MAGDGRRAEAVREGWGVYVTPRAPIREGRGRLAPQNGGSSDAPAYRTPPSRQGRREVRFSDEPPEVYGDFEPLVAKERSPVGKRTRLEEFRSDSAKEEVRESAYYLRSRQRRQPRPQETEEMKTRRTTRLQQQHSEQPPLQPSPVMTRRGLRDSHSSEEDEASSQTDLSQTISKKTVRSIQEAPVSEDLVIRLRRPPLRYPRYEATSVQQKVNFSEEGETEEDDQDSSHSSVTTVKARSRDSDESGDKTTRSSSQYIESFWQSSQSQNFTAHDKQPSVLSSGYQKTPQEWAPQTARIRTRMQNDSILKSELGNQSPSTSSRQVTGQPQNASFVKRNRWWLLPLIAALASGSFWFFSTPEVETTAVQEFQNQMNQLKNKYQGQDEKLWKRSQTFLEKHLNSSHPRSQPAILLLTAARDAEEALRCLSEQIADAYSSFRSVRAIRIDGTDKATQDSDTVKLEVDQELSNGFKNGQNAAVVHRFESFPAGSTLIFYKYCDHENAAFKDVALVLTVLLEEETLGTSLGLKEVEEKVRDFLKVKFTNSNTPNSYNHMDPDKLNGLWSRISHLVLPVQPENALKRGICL

[10] = biological target: Alpha-bungarotoxin (Bungarus multicinctus) (UniProt P60615); test: alpha-bungarotoxin binders on microarray, profiling panel, artefact control for SMM control protein annotation, biochemical, small-molecule microarray, Alexa647 label, 635/667 nm fluorescence (AID 1117); conditions: alpha-BTX-A647 binding fluorescence, higher = more signal
Sequence of Alpha-bungarotoxin (Bungarus multicinctus) (P60615 whole entry, looked up): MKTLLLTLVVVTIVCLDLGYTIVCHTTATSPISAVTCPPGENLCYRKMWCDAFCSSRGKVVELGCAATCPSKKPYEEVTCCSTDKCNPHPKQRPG

[11] = biological target: Albumin (Bos taurus) (UniProt P02769); test: bovine serum albumin binders on microarray, profiling panel, artefact control for SMM control protein annotation, biochemical, small-molecule microarray, Alexa647 label, 635/667 nm fluorescence (AID 1118); conditions: BSA-A647 binding, fluorescence 635 nm, higher = more signal;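 also: score merges 667 nm emission intensity and signal-to-noise per printed compound spot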
Sequence of Albumin (Bos taurus) (P02769 whole entry, looked up): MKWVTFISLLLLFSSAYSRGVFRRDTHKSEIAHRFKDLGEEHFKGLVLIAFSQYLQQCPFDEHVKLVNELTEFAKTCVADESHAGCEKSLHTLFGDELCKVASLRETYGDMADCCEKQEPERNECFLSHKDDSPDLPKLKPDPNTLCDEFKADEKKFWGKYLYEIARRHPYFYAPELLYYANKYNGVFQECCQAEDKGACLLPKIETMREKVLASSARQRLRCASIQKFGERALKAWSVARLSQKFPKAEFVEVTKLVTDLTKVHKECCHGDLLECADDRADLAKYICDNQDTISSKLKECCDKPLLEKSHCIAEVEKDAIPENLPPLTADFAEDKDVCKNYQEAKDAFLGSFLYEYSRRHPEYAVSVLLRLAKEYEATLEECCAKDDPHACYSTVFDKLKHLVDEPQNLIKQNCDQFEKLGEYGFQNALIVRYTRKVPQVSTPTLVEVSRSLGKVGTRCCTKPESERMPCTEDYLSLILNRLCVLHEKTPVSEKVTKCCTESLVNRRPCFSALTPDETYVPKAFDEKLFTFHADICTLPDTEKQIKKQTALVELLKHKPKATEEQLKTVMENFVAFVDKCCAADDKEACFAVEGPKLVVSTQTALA

[12] = small-molecule microarray binders of probe aXIP, primary screen, biochemical, NeuroSMM set, 635/667 nm fluorescence (AID 1119); conditions: higher = more signal, called active from +8 up or from −8 down;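 also: probe is the protein aXip251-270 applied at 1 µg/mL to compound-printed slides; binding of probe to printed compounds measured as 667 nm fluorescence plus signal to noise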
[13] = small-molecule binders of probe aNOTCH3, primary screen, biochemical, small-molecule microarray, 635/667 nm fluorescence (AID 1120); conditions: higher = more signal;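 also: probe is a biotin-tagged antibody raised against NOTCH3 rather than NOTCH3 protein; score merges spot fluorescence near 667 nm with spot signal to noise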
[14] = small-molecule binders of probe aNOTCH2, primary screen, biochemical, small-molecule microarray, 635/667 nm fluorescence (AID 1121); conditions: higher = more signal;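 also: score merges feature fluorescence read at 667 nm with its signal to noise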
[15] = biological target: Carbonic anhydrase 2 (Homo sapiens) (UniProt P00918); test: CAII small-molecule binders, profiling panel, biochemical, small-molecule microarray, Alexa647-labelled CAII (AID 1122); conditions: CAII-A647 binding fluorescence, higher = more signal
[16] = COS7 lysate on small-molecule microarray, probe aHis, 635 nm (AID 1123); conditions: COS7 cell lysate, fluorescence, higher = more signal;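 also: z-score combines 667nm fluorescence intensity with signal-to-noise per printed compound spot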
[17] = compound binding in COS7 lysate, probe aLAP1, primary screen, cell lysate, small-molecule microarray (AID 1124); conditions: probe aLAP1, fluorescence, higher = more signal;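 also: lysate comes from COS7 cells expressing LAP1 and is applied at 0.3 µg/mL; score merges spot fluorescence near 667 nm with signal-to-noise over triplicate slides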
[18] = system: Sam68 (KHDRBS1); test: Sam68 small-molecule binders, primary screen, biochemical, small-molecule microarray, 635 nm fluorescence (AID 1125); conditions: small-molecule microarray binding, higher = more signal;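 also: score merges 667 nm channel intensity with signal to noise over triplicate slides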
[19] = system: Chordin-like protein 2 (CHRDL2); test: CHRDL2 small-molecule binders, primary screen, biochemical, small-molecule microarray, 635 nm fluorescence (AID 1126); conditions: small-molecule microarray binding, fluorescence 635 nm; higher = more signal;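 also: printed compound slides probed with Chrdl2 protein at 4 µg/mL for 1 h at 4 C; score merges 667 nm emission intensity with signal to noise over three replicate slides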
[20] = biological target: Concanavalin-A (Canavalia ensiformis) (UniProt P02866); test: ConA small-molecule binders, primary screen, artefact control for SMM control protein annotation, biochemical, small-molecule microarray, Alexa647 label, 635 nm (AID 1127); conditions: ConA-A647 binding fluorescence, higher = more signal;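 also: z combines 667 nm emission intensity with signal-to-noise across three replicate slides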
Sequence of Concanavalin-A (Canavalia ensiformis) (P02866 whole entry, looked up): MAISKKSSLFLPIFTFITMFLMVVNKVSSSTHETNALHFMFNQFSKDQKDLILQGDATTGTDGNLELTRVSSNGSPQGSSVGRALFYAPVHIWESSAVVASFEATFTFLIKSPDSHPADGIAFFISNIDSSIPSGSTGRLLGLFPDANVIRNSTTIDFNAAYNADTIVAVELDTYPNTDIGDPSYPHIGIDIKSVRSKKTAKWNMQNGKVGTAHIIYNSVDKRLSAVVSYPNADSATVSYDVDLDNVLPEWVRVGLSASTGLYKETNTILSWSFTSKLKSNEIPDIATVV

SMILES | composite z-score [1] | z-score [2] | composite z-score [3] | composite z-score [4] | composite z-score [5] | composite z-score [6] | composite z-score [7] | composite z-score [8] | composite z-score [9] | composite z-score [10] | composite z-score [11] | composite Z-score [12] | composite z-score [13] | composite z-score [14] | composite z-score [15] | composite z-score [16] | composite z-score [17] | composite z-score [18] | composite z-score [19] | composite z-score [20]
COCCOC(=O)N1C(=O)[C@@]2(c3cc(C#CCC(C(=O)OC)C(=O)OC)ccc31)[C@H](C(=O)N1CCc3cc(OC)c(OC)cc3C1)[C@H]1C(=O)O[C@H](c3ccccc3)[C@H](c3ccccc3)N1[C@@H]2c1ccc(OCCO)cc1 | 1.39 | -0.45 | 0.608 | 0.756 | -0.551 | -0.006 | -0.1 | -0.103 | 0.0568 | 2.16 | -0.525 | 0.654 (inactive) | 0.15 | -0.0357 | 0.357 | 1.2 | 0.519 | 1.29 | 0.837 | 1.11
O[C@@H](Cc1ccccc1)[C@@H](/C=C/C1CC1)N(CC#Cc1ccccc1)Cc1cccc(Cl)c1 | -0.55 | -1.52 | -1.61 | -0.738 | 0.352 | -0.275 | -0.147 | -0.196 | -0.565 | -0.0369 | -0.22 | 0.889 (inactive) | -0.376 | -0.117 | -0.245 | -0.359 | 0.0449 | -0.117 | -1.21 | -0.403
C=CCN1C(=O)[C@@]2(CCS(=O)(=O)c3ccccc3)N=C(c3ccc(OCCCO)cc3)O[C@H]2c2ccccc21 | 1.42 | -1.97 | 0.876 | 1.94 | -0.313 | 0.0215 | -0.304 | 0.906 | 0.791 | 1.22 | -0.567 | -0.101 (inactive) | -0.0302 | -0.0664 | 0.277 | 2.53 | 0.207 | 0.988 | 0.83 | 1.12
C=C(/C(=C/C[C@H](OC(C)=O)c1ccccc1OCCO)c1cc(C(=O)OC)ccc1OC)C(C)C | 0.83 | -1.74 | 0.0218 | -0.227 | -0.578 | -0.096 | 0.0469 | -0.0244 | 0.612 | -0.0802 | 0.469 | -0.0127 (inactive) | -0.0782 | -0.173 | 0.491 | 1.26 | -0.0654 | 0.527 | -0.152 | 0.548
COC(=O)C1=CC(CCCO)=CC(C2CC2)N(C)C=C1C(=O)OC (stereo not given) | -0.105 | -0.902 | -0.087 | 0.727 | 0.295 | -0.184 | 0.449 | -0.328 | 1.03 | -0.24 | 1.04 | 0.856 (inactive) | -0.0108 | -0.0668 | 0.97 | 1.09 | 0.687 | 0.0065 | -0.761 | 0.0472
CC(=O)NCCCC[C@@H]1NC(=O)[C@@H]2C[C@H](C(=O)NCCCC[N+](C)(C)C)[C@H](c3ccc(O)cc3)N2C1=O | 0.364 | -0.307 | 1.35 | -0.206 | 0.32 | -0.0758 | 0.366 | 0.33 | 1.06 | 1.57 | -0.763 | 0.0463 (inactive) | 0.271 | -0.0467 | 0.514 | 1.18 | -0.111 | 1.29 | 1.35 | 1.16
CN(C)CCCNC(=O)[C@@]1(c2ccc([N+](=O)[O-])cc2)CC(=O)N(CC23CC4CC(CC(C4)C2)C3)[C@@H]1c1ccc(CO)cc1I | 1.39 | -3.54 | 0.703 | 0.307 | -0.0622 | 0.0668 | 0.462 | 0.192 | 1.27 | 1.15 | 0.685 | -0.729 (inactive) | 0.095 | -0.0877 | 0.511 | 2.86 | 0.457 | 1.28 | 0.731 | 1.14
CC(=O)NCCCC[C@@H]1NC(=O)[C@H]2C[C@@H](C(=O)NCCCC[N+](C)(C)C)[C@@H](c3cccc(OCCO)c3)N2C1=O | -0.194 | -1.08 | 1.47 | -2.42 | -1.62 | 0.027 | 0.0121 | -0.122 | 1.04 | 0.604 | -1.1 | 2.16 (inactive) | 0.204 | -0.0974 | 0.704 | 1.75 | 1.16 | 0.719 | 1.49 | 1.1
CCOC(=O)C1=CC[C@@H](c2ccc(OCc3ccccc3)c(OC)c2)N(S(=O)(=O)c2ccc(C)cc2)[C@H]1c1ccc(SC)cc1 | 1.4 | -1.75 | 0.458 | 1.23 | 0.298 | 0.155 | 0.0659 | 1.1 | 0.746 | 0.573 | 0.783 | 0.207 (inactive) | 0.386 | 0.202 | 0.625 | 2.53 | 0.157 | 1.31 | 0.525 | 0.806
O=C1C[C@@](C(=O)NCCN2CCOCC2)(c2ccc([N+](=O)[O-])cc2)[C@@H](c2ccc(CO)cc2I)N1C1CCCCC1 | 1.18 | -2.66 | 0.369 | -0.413 | -0.173 | -0.0445 | 0.0611 | 0.079 | 0.646 | 1.43 | 0.614 | 0.142 (inactive) | -0.095 | -0.14 | 0.659 | 1.74 | 1.07 | 0.761 | 0.473 | 0.416
CCOC(=O)C[C@H]1[C@H](OC(=O)Cc2ccc3c(c2)OCO3)[C@@H](NC(=O)CC(C)C)c2cc(OCCCO)ccc2N1C(=O)Cc1ccc(OC)cc1 | 0.479 | -0.948 | 0.073 | -0.221 | -0.361 | -0.012 | -0.138 | -0.25 | 0.466 | 1.03 | 0.779 | -0.867 (inactive) | -0.0328 | -0.0288 | 0.0138 | 0.775 | 0.166 | 0.282 | -0.226 | -0.622
